According to PubChem BioAssay (NCATS):
Records with an inconclusive call do not appear. Where a call stands in place of a potency, no number is given. Active and inactive are the calls of the source. Calls come from the whole dose curve; as a rule, active = well fitted curve in the direction sought with a large enough effect; inconclusive = small, poorly fitted or top-dose-only effect, or another doubt; inactive = no such curve, though single readings can be large; an effect the other way counts as inactive or inconclusive.

molecular target: Thioredoxin reductase 1, cytoplasmic (Rattus norvegicus) (UniProt O89049); test: qHTS Assay for Inhibitors of Mammalian Selenoprotein Thioredoxin Reductase 1 (TrxR1) (AID 488773); conditions: purified TrxR1 enzyme activity; Potency: inhibition; series mostly up to 57.1 µM; note: nearly all actives have a fitted effect of over 40% in size; note: potency is the fitted concentration of half-maximal effect
Method in brief: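 Inhibition is scored from the loss of NADPH fluorescence between first and last reads of an 8-min kinetic run. Selenite (400 uM) was the substrate, added after 15 min compound preincubation at room temperature.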

Chain of Thioredoxin reductase 1, cytoplasmic (Rattus norvegicus) (O89049 whole entry, looked up): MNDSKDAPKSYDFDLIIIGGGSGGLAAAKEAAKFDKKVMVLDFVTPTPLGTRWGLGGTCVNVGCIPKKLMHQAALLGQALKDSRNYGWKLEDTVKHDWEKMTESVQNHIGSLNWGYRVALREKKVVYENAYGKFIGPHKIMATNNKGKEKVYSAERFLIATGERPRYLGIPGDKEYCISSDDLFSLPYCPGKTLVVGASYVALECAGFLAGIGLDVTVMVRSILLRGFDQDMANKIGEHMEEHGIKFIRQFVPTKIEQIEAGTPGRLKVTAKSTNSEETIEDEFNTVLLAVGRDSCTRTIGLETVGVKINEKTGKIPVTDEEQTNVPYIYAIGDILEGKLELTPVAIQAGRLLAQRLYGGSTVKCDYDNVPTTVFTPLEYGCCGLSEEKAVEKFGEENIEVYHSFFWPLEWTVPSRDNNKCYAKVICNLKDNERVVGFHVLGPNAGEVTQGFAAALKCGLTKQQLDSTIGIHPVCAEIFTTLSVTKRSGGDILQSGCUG

Question: `CCN1CCCC1CNC(=O)c1cc(S(N)(=O)=O)ccc1OC` (stereo not drawn) was tested. Which Potency did it give?
Answer: inactive

Question: How did the Potency turn out when `CCN(CC)CCn1c(=O)c(Cc2ccc(OC)cc2)nc2ccccc21` was run?
Answer: inactive

Question: How did the Potency turn out when `COc1cc2ncnc(Nc3cccc(Cl)c3)c2cc1OC` was run?
Answer: inactive

Question: Which Potency does the source give for `CC(C)NCC(O)c1ccc(NS(C)(=O)=O)cc1` (stereo not drawn) here?
Answer: inactive

Question: For `Nc1nc(N)c2nc(CNc3ccc(C(=O)NC(CCC(=O)O)C(=O)O)cc3)cnc2n1` (stereo not drawn), which Potency is on record?
Answer: inactive

Question: How did the Potency turn out when `N[C@@H](Cc1ccc(O)c(O)c1)C(=O)O` was run?
Answer: 29.9 µM (active)

Question: How did the Potency turn out when `CC1=C(C(=O)O)N2C(=O)[C@@H](NC(=O)C(N)c3ccccc3)[C@H]2SC1` (stereo partly drawn) was run?
Answer: inactive

Question: `NC(=O)c1ccc2[nH]ccc2c1` was tested. Which Potency did it give?
Answer: inactive

Question: How did the Potency turn out when `CCCCS(=N)(=O)CCC(N)C(=O)O` (stereo not drawn) was run?
Answer: inactive

Question: `CC(=O)[C@H]1CC[C@H]2[C@@H]3CCC4=CC(=O)CC[C@]4(C)[C@H]3CC[C@]12C` was tested. Which Potency did it give?
Answer: inactive

Question: `NC(=O)c1cccc(N)c1` was tested. Which Potency did it give?
Answer: inactive

Question: For `CCN(CC)CC#CCOC(=O)C(O)(c1ccccc1)C1CCCCC1` (stereo not drawn), which Potency is on record?
Answer: inactive

Question: For `COc1cc2nc(N3CCCN(C)CC3)nc(NC3CCN(Cc4ccccc4)CC3)c2cc1OC`, which Potency is on record?
Answer: inactive

Question: How did the Potency turn out when `O=C(O)C1CCCN(CCC=C(c2ccccc2)c2ccccc2)C1` (stereo not drawn) was run?
Answer: inactive

Question: Which Potency does the source give for `CC1CC2C3CCC4=CC(=O)C=C[C@]4(C)[C@@]3(F)[C@@H](O)C[C@]2(C)[C@@]1(O)C(=O)CO` (stereo partly drawn) here?
Answer: inactive

Question: Which Potency does the source give for `Cc1ccc(S(=O)(=O)N[C@@H](Cc2ccccc2)C(=O)CCl)cc1` here?
Answer: 21.2 µM (active)

molecular target: Flap endonuclease 1 (Homo sapiens) (UniProt P39748); test: qHTS Validation Assay for the Inhibitors of Human Flap endonuclease 1 (FEN1) (AID 488816); conditions: FEN1 nuclease activity, fluorogenic DNA substrate; series mostly up to 57.1 µM; note: potency is the fitted concentration of half-maximal effect
Method in brief: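 qHTS format: compounds and 10 nM FEN1 incubated 15 min at room temperature before adding 50 nM substrate. Cleavage followed by reads at 0 and 15 min; normalized data fitted to a four-parameter Hill curve.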

Chain of Flap endonuclease 1 (Homo sapiens) (P39748 whole entry, looked up): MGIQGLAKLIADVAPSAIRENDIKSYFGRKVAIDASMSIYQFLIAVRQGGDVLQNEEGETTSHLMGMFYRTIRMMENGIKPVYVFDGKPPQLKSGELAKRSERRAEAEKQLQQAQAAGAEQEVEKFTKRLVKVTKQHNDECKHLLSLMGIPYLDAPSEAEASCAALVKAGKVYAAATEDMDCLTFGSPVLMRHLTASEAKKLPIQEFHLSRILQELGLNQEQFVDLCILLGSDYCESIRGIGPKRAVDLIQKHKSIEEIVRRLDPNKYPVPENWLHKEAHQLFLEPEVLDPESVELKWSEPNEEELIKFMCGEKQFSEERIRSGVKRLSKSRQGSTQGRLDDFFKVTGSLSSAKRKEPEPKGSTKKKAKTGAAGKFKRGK

Question: With `CCN1CCCC1CNC(=O)c1cc(S(N)(=O)=O)ccc1OC` (stereo not drawn) as the compound, how does the Potency read?
Answer: inactive

Question: For `COc1cc2ncnc(Nc3cccc(Cl)c3)c2cc1OC`, which Potency is on record?
Answer: inactive

Question: Which Potency does the source give for `CC(C)NCC(O)c1ccc(NS(C)(=O)=O)cc1` (stereo not drawn) here?
Answer: inactive

Question: Which Potency does the source give for `Nc1nc(N)c2nc(CNc3ccc(C(=O)NC(CCC(=O)O)C(=O)O)cc3)cnc2n1` (stereo not drawn) here?
Answer: inactive

Question: Which Potency does the source give for `N[C@@H](Cc1ccc(O)c(O)c1)C(=O)O` here?
Answer: 3.77 µM (active)

Question: Which Potency does the source give for `CC1=C(C(=O)O)N2C(=O)[C@@H](NC(=O)C(N)c3ccccc3)[C@H]2SC1` (stereo partly drawn) here?
Answer: inactive

Question: With `NC(=O)c1ccc2[nH]ccc2c1` as the compound, how does the Potency read?
Answer: inactive

Question: With `OCc1ccc(-c2nn(Cc3ccccc3)c3ccccc23)o1` as the compound, how does the Potency read?
Answer: inactive

Question: `CCCCS(=N)(=O)CCC(N)C(=O)O` (stereo not drawn) was tested. Which Potency did it give?
Answer: inactive

Question: With `CC(=O)[C@H]1CC[C@H]2[C@@H]3CCC4=CC(=O)CC[C@]4(C)[C@H]3CC[C@]12C` as the compound, how does the Potency read?
Answer: inactive

Question: Which Potency does the source give for `NC(=O)c1cccc(N)c1` here?
Answer: inactive

Question: How did the Potency turn out when `CCN(CC)CC#CCOC(=O)C(O)(c1ccccc1)C1CCCCC1` (stereo not drawn) was run?
Answer: inactive

Question: Which Potency does the source give for `O=C(O)C1CCCN(CCC=C(c2ccccc2)c2ccccc2)C1` (stereo not drawn) here?
Answer: inactive

Question: Which Potency does the source give for `CC1CC2C3CCC4=CC(=O)C=C[C@]4(C)[C@@]3(F)[C@@H](O)C[C@]2(C)[C@@]1(O)C(=O)CO` (stereo partly drawn) here?
Answer: inactive

Question: Which Potency does the source give for `Cc1ccc(S(=O)(=O)N[C@@H](Cc2ccccc2)C(=O)CCl)cc1` here?
Answer: inactive

molecular target: M-phase phosphoprotein 8 (Homo sapiens) (UniProt Q99549); test: qHTS Validation Assay for Inhibitors for MPP8 Chromodomain Interactions with Methylated Histone Tails (AID 488949); conditions: AlphaScreen MPP8 binding to H3K9me3 peptide; series mostly up to 57.1 µM; note: nearly all actives have a fitted effect of over 55% in size; note: potency is the fitted concentration of half-maximal effect
Method in brief: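 MPP8 (50 nM) was pre-bound to 50 nM biotinylated H3(1-18)K9me3 peptide in PBS pH 7.4 with 0.01% Tween-20. Compounds were then added for 30 min at room temperature, and complex disruption was read by AlphaScreen with streptavidin donor and nickel-chelate acceptor beads.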

Chain of M-phase phosphoprotein 8 (Homo sapiens) (Q99549 whole entry, looked up): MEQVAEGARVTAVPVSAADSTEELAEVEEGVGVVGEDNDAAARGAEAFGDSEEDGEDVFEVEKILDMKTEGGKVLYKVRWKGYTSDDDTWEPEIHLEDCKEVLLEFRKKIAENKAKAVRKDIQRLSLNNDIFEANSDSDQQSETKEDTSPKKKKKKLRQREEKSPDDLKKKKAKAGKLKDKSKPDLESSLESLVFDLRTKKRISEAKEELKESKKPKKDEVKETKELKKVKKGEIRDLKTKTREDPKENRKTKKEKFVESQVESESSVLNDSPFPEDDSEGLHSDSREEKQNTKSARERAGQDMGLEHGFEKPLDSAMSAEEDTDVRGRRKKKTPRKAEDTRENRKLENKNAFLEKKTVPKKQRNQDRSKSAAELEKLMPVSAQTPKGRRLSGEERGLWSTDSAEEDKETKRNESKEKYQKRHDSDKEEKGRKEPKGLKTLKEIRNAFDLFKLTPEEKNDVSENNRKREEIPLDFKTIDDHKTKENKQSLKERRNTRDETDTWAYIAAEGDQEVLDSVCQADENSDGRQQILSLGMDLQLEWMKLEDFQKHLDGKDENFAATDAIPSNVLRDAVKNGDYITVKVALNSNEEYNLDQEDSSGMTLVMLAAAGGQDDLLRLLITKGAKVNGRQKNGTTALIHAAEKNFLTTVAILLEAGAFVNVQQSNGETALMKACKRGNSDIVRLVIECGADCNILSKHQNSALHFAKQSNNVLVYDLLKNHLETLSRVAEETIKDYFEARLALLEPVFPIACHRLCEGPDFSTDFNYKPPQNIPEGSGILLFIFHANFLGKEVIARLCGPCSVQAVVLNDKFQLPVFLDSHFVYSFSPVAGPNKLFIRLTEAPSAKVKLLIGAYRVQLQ

Question: How did the Potency turn out when `CCN1CCCC1CNC(=O)c1cc(S(N)(=O)=O)ccc1OC` (stereo not drawn) was run?
Answer: inactive

Question: For `CCN(CC)CCn1c(=O)c(Cc2ccc(OC)cc2)nc2ccccc21`, which Potency is on record?
Answer: inactive

Question: For `COc1cc2ncnc(Nc3cccc(Cl)c3)c2cc1OC`, which Potency is on record?
Answer: inactive

Question: How did the Potency turn out when `CC(C)NCC(O)c1ccc(NS(C)(=O)=O)cc1` (stereo not drawn) was run?
Answer: inactive

Question: With `N[C@@H](Cc1ccc(O)c(O)c1)C(=O)O` as the compound, how does the Potency read?
Answer: 7.52 µM (active)

Question: Which Potency does the source give for `NC(=O)c1ccc2[nH]ccc2c1` here?
Answer: inactive

Question: With `OCc1ccc(-c2nn(Cc3ccccc3)c3ccccc23)o1` as the compound, how does the Potency read?
Answer: 25.1 µM (active)

Question: `CCCCS(=N)(=O)CCC(N)C(=O)O` (stereo not drawn) was tested. Which Potency did it give?
Answer: inactive

Question: With `CC(=O)[C@H]1CC[C@H]2[C@@H]3CCC4=CC(=O)CC[C@]4(C)[C@H]3CC[C@]12C` as the compound, how does the Potency read?
Answer: inactive

Question: Which Potency does the source give for `NC(=O)c1cccc(N)c1` here?
Answer: inactive

Question: For `CCN(CC)CC#CCOC(=O)C(O)(c1ccccc1)C1CCCCC1` (stereo not drawn), which Potency is on record?
Answer: inactive

Question: How did the Potency turn out when `COc1cc2nc(N3CCCN(C)CC3)nc(NC3CCN(Cc4ccccc4)CC3)c2cc1OC` was run?
Answer: inactive

Question: For `O=C(O)C1CCCN(CCC=C(c2ccccc2)c2ccccc2)C1` (stereo not drawn), which Potency is on record?
Answer: inactive

Question: Which Potency does the source give for `CC1CC2C3CCC4=CC(=O)C=C[C@]4(C)[C@@]3(F)[C@@H](O)C[C@]2(C)[C@@]1(O)C(=O)CO` (stereo partly drawn) here?
Answer: inactive

Question: Which Potency does the source give for `Cc1ccc(S(=O)(=O)N[C@@H](Cc2ccccc2)C(=O)CCl)cc1` here?
Answer: inactive

Question: Which Potency does the source give for `CC(C)(C)NC(=O)[C@H]1CC[C@H]2[C@@H]3CC[C@H]4NC(=O)C=C[C@]4(C)[C@H]3CC[C@]12C` here?
Answer: inactive

molecular target: Methanococcus maripaludis chaperonin (MmCpn) (UniProt Q6LX38); test: High-Throughput Screening for Modulators of Cytosolic Chaperonin Activity: MmCpn Primary Screen (AID 488978); conditions: Purified MmCpn ATPase activity, ADP HTRF detection, 10 min; series mostly up to 76.9 µM;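 note: 50 nM MmCpn enzyme hydrolysing 30 µM ATP at 37 °C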
Method in brief: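 MmCpn at 50 nM final was preincubated 5 min at RT with compound. ATP was then added at 30 uM final for 10 min at 37 C. ADP formed was detected by Transcreener HTRF (665/590 nm).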

Chain of Methanococcus maripaludis chaperonin (MmCpn) (Q6LX38 1-543): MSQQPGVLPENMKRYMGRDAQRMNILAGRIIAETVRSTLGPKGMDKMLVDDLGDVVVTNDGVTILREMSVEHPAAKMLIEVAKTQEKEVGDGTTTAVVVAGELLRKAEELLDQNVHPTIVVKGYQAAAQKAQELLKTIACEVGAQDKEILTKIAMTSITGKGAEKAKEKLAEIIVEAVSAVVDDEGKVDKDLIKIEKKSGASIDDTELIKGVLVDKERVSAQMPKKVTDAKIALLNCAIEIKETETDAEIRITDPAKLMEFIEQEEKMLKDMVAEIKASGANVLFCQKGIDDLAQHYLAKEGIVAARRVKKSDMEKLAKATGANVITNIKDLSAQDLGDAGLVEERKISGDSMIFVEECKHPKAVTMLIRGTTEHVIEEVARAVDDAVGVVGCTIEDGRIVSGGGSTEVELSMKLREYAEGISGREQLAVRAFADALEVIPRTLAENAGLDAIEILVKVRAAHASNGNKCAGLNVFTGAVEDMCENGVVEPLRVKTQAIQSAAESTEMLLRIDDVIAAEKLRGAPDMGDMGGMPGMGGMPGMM

Question: How did the outcome turn out when `CCN1CCCC1CNC(=O)c1cc(S(N)(=O)=O)ccc1OC` (stereo not drawn) was run?
Answer: inactive

Question: Which outcome does the source give for `CCN(CC)CCn1c(=O)c(Cc2ccc(OC)cc2)nc2ccccc21` here?
Answer: inactive

Question: Which outcome does the source give for `COc1cc2ncnc(Nc3cccc(Cl)c3)c2cc1OC` here?
Answer: inactive

Question: Which outcome does the source give for `CC(C)NCC(O)c1ccc(NS(C)(=O)=O)cc1` (stereo not drawn) here?
Answer: inactive

Question: With `Nc1nc(N)c2nc(CNc3ccc(C(=O)NC(CCC(=O)O)C(=O)O)cc3)cnc2n1` (stereo not drawn) as the compound, how does the outcome read?
Answer: inactive

Question: For `N[C@@H](Cc1ccc(O)c(O)c1)C(=O)O`, which outcome is on record?
Answer: inactive

Question: `CC1=C(C(=O)O)N2C(=O)[C@@H](NC(=O)C(N)c3ccccc3)[C@H]2SC1` (stereo partly drawn) was tested. Which outcome did it give?
Answer: inactive

Question: `NC(=O)c1ccc2[nH]ccc2c1` was tested. Which outcome did it give?
Answer: inactive

Question: For `OCc1ccc(-c2nn(Cc3ccccc3)c3ccccc23)o1`, which outcome is on record?
Answer: inactive

Question: With `CCCCS(=N)(=O)CCC(N)C(=O)O` (stereo not drawn) as the compound, how does the outcome read?
Answer: inactive

Question: Which outcome does the source give for `CC(=O)[C@H]1CC[C@H]2[C@@H]3CCC4=CC(=O)CC[C@]4(C)[C@H]3CC[C@]12C` here?
Answer: inactive

Question: For `NC(=O)c1cccc(N)c1`, which outcome is on record?
Answer: inactive

Question: `CCN(CC)CC#CCOC(=O)C(O)(c1ccccc1)C1CCCCC1` (stereo not drawn) was tested. Which outcome did it give?
Answer: inactive

Question: For `COc1cc2nc(N3CCCN(C)CC3)nc(NC3CCN(Cc4ccccc4)CC3)c2cc1OC`, which outcome is on record?
Answer: inactive

Question: How did the outcome turn out when `O=C(O)C1CCCN(CCC=C(c2ccccc2)c2ccccc2)C1` (stereo not drawn) was run?
Answer: inactive

Question: For `CC1CC2C3CCC4=CC(=O)C=C[C@]4(C)[C@@]3(F)[C@@H](O)C[C@]2(C)[C@@]1(O)C(=O)CO` (stereo partly drawn), which outcome is on record?
Answer: inactive
